The campaign covered roughly 68,000 compounds. About 2,700 (4%) showed an effect of 50% or more. This excerpt belongs to a sample that is enriched for strong results.

The experiment relates to Plasmodium berghei. In words: Screen against P. berghei liver stage (PbLuc), transformed with Luciferase, at 2uM. Format: functional, HepG2. The note with it: tested at 2 uM.
Consider `CCCSCC(=O)N1C[C@@H]2CC[C@H]1CN(Cc1cccnc1)C2`, for which the INHIBITION is 16.1%.

`NC(=O)C1(CCCc2ccncc2)CCCN1` (stereo not drawn): the INHIBITION is given as 46.98%.

In the case of `Cc1cnc(N2CC3(CCN(C(=O)c4ccoc4)C3)C2)nc1`, the INHIBITION worked out at -18.49%.

`Cc1cccc(C(=O)N2CCCC(c3noc(C)n3)C2)n1` (stereo not drawn): the INHIBITION is listed as -11.71%.

Turning to `Cc1cc(C)n(C2CCCN(C(=O)CCCNc3ncccn3)C2)n1` (stereo not drawn), the INHIBITION is reported as 26.71%.

With `Cc1cc(-c2nc(-c3cccc(CN4CCOCC4)c3)no2)no1`, the INHIBITION came out at 53.19%.

As for `CC(C)COCCC(=O)Nc1cccnc1-n1cncn1`, the INHIBITION is 22.88%.

In the case of `CCc1ccc(C(=O)N2CCN(CC(C)O)CC2)o1` (stereo not drawn), the INHIBITION came to 54.85%.

With `CC(Cc1ccc2c(c1)OCO2)c1cn(CCN2CCCC2)nn1` (stereo not drawn), the INHIBITION is 69.71%.

For `CC(C)S(=O)(=O)N1CCN(C(=O)c2cnn(C)c2Cl)CC1`, the INHIBITION is given as 12.98%.

On to `Cc1ccc(CC(=O)N2CCOCC2c2ncon2)cc1` (stereo not drawn), for which the INHIBITION is listed as 54.99%.

With `CC(=O)N1CCN(Cc2ccncc2)CC2(CC(=O)N(C)C2)C1` (stereo not drawn), the INHIBITION turned out to be 3.49%.

For `c1cnc(-c2nc(CN3CCN(CC4CC4)CC3)cs2)nc1`, the INHIBITION is reported as 24.88%.

As for `CS(=O)(=O)CCN1CC(c2ccccc2)(c2ccccc2)CCC1=O`, the INHIBITION is reported as 19.12%.

In the case of `CCC(NC1Cc2ccccc2C1)c1ccc(S(C)(=O)=O)cc1` (stereo not drawn), the INHIBITION is 10.02%.

For the compound `O=C(N1CCCC1)N1CCC2(CC1)CN(c1cccnc1)C(=O)CO2`, the INHIBITION is 39.86%.

Regarding `CN(C)Cc1cn(-c2ccccc2C(=O)NCCC2CCCN2C)cn1` (stereo not drawn), the INHIBITION was 16.43%.

`COC(=O)c1cc(OCC2CCC2)cc(C(=O)N[C@@H]2CCCNC2)c1`: the INHIBITION was -28.09%.

In the case of `N[C@@H]1CC[C@H](C(=O)NCCc2nc(-c3ccccc3)cs2)C1`, the INHIBITION is 60.18%.

Regarding `Cn1c2c(ccc1=O)CC(Nc1ncc(F)cn1)CC2` (stereo not drawn), the INHIBITION is given as 6.22%.

On to `O=C1NCCCCC1NC(=O)N1CCc2ccccc21` (stereo not drawn), for which the INHIBITION stood at 50.42%.

In the case of `CC(NC(=O)CCn1cccn1)c1cccs1` (stereo not drawn), the INHIBITION amounted to -38.35%.

For `Cc1cccc(CNC2CCCc3c2cnn3C)c1` (stereo not drawn), the INHIBITION was found to be 51.21%.

As to `CC(C)[C@@H]1CN(C(=O)CN(C)Cc2ccc(F)cc2)C[C@H]1C(=O)O`, the INHIBITION is on record as 72.49%.

For `Cc1nc(C)n(CC2CN(S(C)(=O)=O)Cc3nccn3C2)n1` (stereo not drawn), the INHIBITION came out at 26.66%.

With `Cc1ccccc1-n1nc(C)c(CN(C)C(C)Cc2ccccn2)c1C` (stereo not drawn), the INHIBITION is recorded as -74.1%.

On to `Cc1cc(C)nc(N2CCC(c3cc(CCO)[nH]n3)C2)n1` (stereo not drawn), for which the INHIBITION stood at -92.86%.

As for `CCN1CCCC1CNCc1cc2cc3c(cc2[nH]c1=O)OCCO3` (stereo not drawn), the INHIBITION was found to be 16.87%.

`Cn1ncnc1CNC1CCCc2cc(F)ccc21` (stereo not drawn): the INHIBITION was -9.03%.

As to `CCCc1cc(NCCCC2CCOC2)n2nccc2n1` (stereo not drawn), the INHIBITION is on record as 26.35%.

With `c1ccc(COc2ccccc2CNC2CCc3ncnn3C2)cc1` (stereo not drawn), the INHIBITION was 11.95%.

As for `Cc1ccccc1C1(CNC(=O)CCN2C(=O)CCC2=O)CC1`, the INHIBITION is reported as 26.76%.

As to `O=C(C1CC=CC1)N1C[C@@H]2CN(Cc3ccsc3)CCO[C@@H]2C1`, the INHIBITION was -10.92%.

With `CSc1ccc(-c2nc(CN3CCC(NC(C)=O)CC3)c(C)o2)cc1`, the INHIBITION is -11.37%.

For the compound `COCCN1C(=O)CCC12CCC(NCc1cccnc1OC)CC2` (stereo not drawn), the INHIBITION is given as 12.95%.

Consider `Cn1ccnc1CN1CCN(CC(=O)NCC(F)(F)F)CC1`, for which the INHIBITION turned out to be 62.13%.

As for `CC(=O)N1CCN(C(=O)c2snnc2C)[C@H]2CS(=O)(=O)C[C@H]21`, the INHIBITION was -3.73%.

Take `CCOc1ccc(Cl)cc1C1CCCCN1` (stereo not drawn): the INHIBITION is reported as 14.61%.

`O=C(CCc1n[nH]c2c1CCCC2)N1C[C@H]2CC[C@@H](C1)N(CC1CC1)C2`: the INHIBITION was 35.94%.

On to `O=S(=O)(CCN1CCOC(Cn2cccn2)C1)c1ccccc1` (stereo not drawn), for which the INHIBITION was -34.9%.

Turning to `CS(=O)(=O)c1cccc(C(=O)NCCCN2CCc3ccccc3C2)c1`, the INHIBITION is 5.59%.

`Cc1nn(C)c(C)c1C(=O)N1CCN(c2ccncc2Cl)CC1`: the INHIBITION is given as 4%.

In the case of `CCc1nccn1C1CCCN(C(=O)c2csc(COC)n2)C1` (stereo not drawn), the INHIBITION is 24.15%.

`Cc1ncoc1C(=O)N1CCc2[nH]nc(-c3ccc4c(c3)OCO4)c2C1`: the INHIBITION is -4.53%.

On to `O=C(O)CC(CC(=O)N(Cc1ccsc1)C1CC1)c1cccs1` (stereo not drawn), for which the INHIBITION was 1.06%.

On to `Cc1ccc(-c2nc(CN3CCN(C(=O)C4CC4)CC3)cs2)o1`, for which the INHIBITION is listed as -21.93%.

On to `Cc1nc(N2C[C@H]3CC[C@@H](C2)N3)nc2cc(S(C)(=O)=O)ccc12`, for which the INHIBITION is 77.42%.

On to `CC(=O)N[C@H]1CCN(C(=O)c2cc(Cn3cnc4ccccc43)[nH]n2)C1`, for which the INHIBITION is 60.71%.

Take `O=C(NCC1CCOC1)c1cc(-c2cccc(Cl)c2)[nH]n1` (stereo not drawn): the INHIBITION turned out to be 47.03%.

Take `Cc1cnn(CC2CN(Cc3nc(-c4ccccn4)no3)CCO2)c1` (stereo not drawn): the INHIBITION turned out to be -5.09%.

`CCc1nccc(CN2CCC(CNC(=O)c3occc3C)C2)n1` (stereo not drawn): the INHIBITION is given as -4.04%.

Consider `O=C(CCNS(=O)(=O)c1ccc(F)cc1)NCc1ccoc1`, for which the INHIBITION was 12.01%.

As to `COCCC(=O)N1CCC2(COCc3cnc(-c4cccnc4)nc32)C1` (stereo not drawn), the INHIBITION is -20.41%.

The values are drawn from ChEMBL document CHEMBL4513216, “Probing the Open Global Health Chemical Diversity Library for Multistage-Active Starting Points for Next-Generation Antimalarials” (ACS Infect Dis, 2020).
